Source: PubChem BioAssay (National Center for Advancing Translational Sciences (NCATS))
Compounds with a hit are over-represented: about 4.2% of the library has one in this group of screens.
Mito fusion act = qHTS Assay for Small Molecule Inhibitors of Mitochondrial Division or Activators of Mitochondrial Fusion; S. cerevisiae fusion-defective mutant growth rescue, CellTiterGlo 48 h; Potency, µM (top dose mostly 46.1 µM), for the others: top-dose growth rescue (activation), most hits filed as activators; 0.23% of 320,000 active; AID 485298, 2010; further: % of control where 0% means no effect; nearly all actives have a fitted effect of over 45% in size
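Luminescent cell viability in 1536-well qHTS format served as the measure of rescued growth in ts fusion-mutant S. cerevisiae cultured on non-fermentable YPEG for 48 hours at 37C.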
SW480 rerep = A quantitative high throughput screen for small molecules that induce DNA re-replication in SW480 colon adenocarcinoma cells. SW480 DNA re-replication, Hoechst DNA content imaging, 48 h. 1.8% of 340,000 active. AID 624297, 2012. Potency, µM (doses to about 46.1 µM), inactives show at the highest dose re-replication activation, actives largely listed as activators; further: % of control where 0% means no effect; nearly all actives have a fitted effect of over 55% in size
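Cells (250 per well) received 23 nL compound or DMSO by pin tool and were kept 48 hr at 37 C, 5% CO2. Nuclei were then stained with Hoechst for 40 min and scanned for DNA content.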
a7 integrin act = qHTS for Activators of Integrin-Mediated Alleviation for Muscular Dystrophy; alpha7betagal myoblasts, beta-gal FDG fluorescence, 48 h; Potency, µM (titrated, usually from 38.3 µM), without a hit: top-dose activation, most hits filed as activators; 0.064% of 350,000 active; AID 624291, 2012;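 further: 100% = response of the positive control SU9516; nearly all actives have a fitted effect of over 60% in size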
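alpha7betagal+/- myoblasts (passage 13, 250/well) treated 48 h at 37C with compounds at 1:260 dilution of DMSO stock. Lysed, then beta-galactosidase activity read as FDG fluorescence (ex 480/em 540) after 30 min, with pre-read for autofluorescence.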
MCF10A rereplic = A quantitative high throughput screen for small molecules that induce DNA re-replication in MCF 10a normal breast cells; MCF 10A DNA re-replication, Hoechst nuclear intensity, 48 h; Potency, µM (top dose mostly 46.1 µM), inactives show top-dose activity, positive = re-replication, hits mostly activators; 2.9% of 350,000 active; AID 624296, 2012; further: % of control where 0% means no effect; nearly all actives have a fitted effect of over 50% in size
A-T KAP1 phos = qHTS Assay for Identifying a Potential Treatment of Ataxia-Telangiectasia | Potency, µM (doses to about 57.5 µM), inactives show top-dose activation, hits mostly activators | AID 485349, 2010 | F2112 A-T fibroblasts, KAP-1 phosphorylation AlphaLISA; neocarzinostatin DNA damage 30 min before lysis | 0.19% of 320,000 active; further: % of control where 0% means no effect; nearly all actives have a fitted effect of over 45% in size
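hTERT-immortalized A-T patient fibroblasts (F2112), 500 cells/well in OPTI-MEM, 1% FBS, got compounds for 60 min, then NCS for 30 min at 37C. Lysates were then assayed for phospho-KAP-1 by AlphaLISA (anti-pKAP1 donor, anti-KAP1 acceptor beads), 6 hr at 25C.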
An asterisk follows results filed as active; ? = inconclusive; / = not tested or not shown; [ ] = remark or other dose. The call rests on the fitted dose curve; in most records, active means well fitted activation curve with a large enough effect; inconclusive means small, poorly fitted or top-dose-only effect; inactive means no such curve, though single readings can be large or run the other way. Potency means the concentration at half of the fitted maximal effect.

SMILES	Mito fusion act	SW480 rerep	a7 integrin act	MCF10A rereplic	A-T KAP1 phos
CC1(c2ccccc2)CC(C)(C)N2C(=O)/C(=C3\SC(=S)NC3=O)c3cccc1c32 (stereo not drawn)	14%	-5%	7%	3.3µM*	6%
Cc1ccc(C)c(NC(=O)NNC(=O)c2cc3ccccc3cc2O)c1	4%	-25%	0%	15µM*	17%
Cc1cccc(-n2c(N)c(-c3nc4ccccc4n3C)c3nc4ccccc4nc32)c1	25%	5.8µM*	-15%	?	18%
Cc1c(N/N=C(\C#N)C(=O)c2ccc(Cl)cc2)c(=O)n(-c2ccccc2)n1C	-1%	9.2µM*	-15%	2.9µM*	/
CC(C)CC(NC(=O)c1ccc(Cl)cc1)C(=O)OCc1cc([N+](=O)[O-])cc2c1OCOC2 (stereo not drawn)	3%	-10%	7%	3%	3%
COc1ccc(CCNCc2ccc(-c3ccccc3)cc2)cc1OC	/	?	-69%	23µM*	/
CC(C)c1ccc(C2(C)NC(=O)N(C(C)C(=O)Nc3ccc(N4CCOCC4)cc3)C2=O)cc1 (stereo not drawn)	1%	6.5µM*	33%	?	-8%
Cc1ccc(CSc2nc3c(c(SCC(=O)O)n2)CCCC3)cc1	6%	-4%	-20%	11%	-2%
CCOC(=O)c1c(C)n(C)c2ccc(OCC(O)Cn3nc(C)c(Br)c3C)cc12 (stereo not drawn)	?	9%	-14%	15µM*	0%
Cn1c(=O)c(C(=O)NNC(=O)c2cccc(Cl)c2)c(O)c2ccccc21	-13%	9.2µM*	0%	7.3µM*	11%
COc1ccc(/C=N/Nc2nn3cnnc3c3ccccc23)cc1	8%	-14%	-8%	-9%	45µM*
N#CC1=C(N)C(C#N)(C#N)[C@H](c2ccoc2)[C@H]2CN(Cc3ccccc3)CC=C12	4%	16µM*	-35%	7.3µM*	-3%
COc1ccc(-n2c(-c3ccc(Br)cc3)c[n+]3c2CCc2ccccc2-3)cc1	-2%	6%	0%	18µM*	17%
Cn1cc(CNCc2cnc3ccccn23)c(-c2ccc(Oc3ccccc3)cc2)n1	-1%	-1%	-32%	3%	2%
Cc1cc(=O)n2[nH]c(C)c(-c3ccccc3)c2n1	0%	-4%	32%	-6%	-11%
Cc1ccc(NC(=O)c2ccc(NCCc3ccccc3)c([N+](=O)[O-])c2)cc1F	9%	4%	-17%	18µM*	-1%
Cc1ccc(S(=O)(=O)Nc2nc3ccccc3nc2Nc2cccc(S(=O)(=O)N3CCCC3)c2)cc1	5%	?	-21%	21µM*	2%
O=C(COc1ccc(Br)cc1Br)NC(=S)Nc1cccc(CO)c1	?	-231%	41%	-3%	0%
N#Cc1c(-c2ccccc2)cc(-c2ccccc2)[nH]c1=O	7%	10%	33%	-3%	0.79µM*
COc1ccccc1C=C1SC(=S)NC1=O	/	0%	?	17%	/
O=C(COc1ccccc1-c1ccccc1)N/N=C/c1ccncc1	?	-1%	38%	21%	1%
COc1cc(NC(=O)c2c(-c3ccccc3Cl)noc2C)c2ncccc2c1	/	-27%	7%	10%	/
O=C(c1cc([N+](=O)[O-])ccc1Cl)N1c2ccccc2Sc2ccccc21	?	?	16%	18µM*	-1%
CCn1c(SCc2cccc(F)c2)nnc1-c1ccncc1	6%	?	-15%	1%	4.5µM*
O=C(N/N=C/c1ccc(F)cc1)c1cc(-c2ccccn2)nc2ccccc12	-4%	-1%	-2%	?	0%
SMILES	Mito fusion act	SW480 rerep	a7 integrin act	MCF10A rereplic	A-T KAP1 phos
COc1ccc(-c2c3c(nc4sc(C(=O)Nc5ccccc5)c(N)c24)CCC3)cc1	/	?	0%	?	/
COCCN1C(=O)N(c2cccc(OC)c2)C(=O)C1CC(=O)Nc1ccc(OC)cc1 (stereo not drawn)	-1%	1%	23%	0%	3%
COCCNC(=O)c1c(N)n(CCC2=CCCCC2)c2nc3ccccc3nc12	-5%	21µM*	0%	15µM*	-3%
O=C1NCCC/C1=N/Nc1cc(F)ccc1F	?	-5%	31%	1%	2%
COc1ccc2c(COC(=O)c3ccc(C)c(S(=O)(=O)N4CCOCC4)c3)cc(=O)oc2c1	/	3%	30%	3%	/
C=CCCc1ccc(C#N)c(SCc2c(C(=O)OCC)c3cc(OC(C)=O)c(Br)cc3n2C)n1	2%	?	-44%	20%	0%
Cc1cc(NC(=O)CSc2nc(N)c(NC(=O)c3ccco3)c(=O)[nH]2)no1	-2%	-4%	-17%	-1%	6%
Clc1ccc(-c2ccc(CNCC3CCCO3)o2)cc1 (stereo not drawn)	-4%	0%	?	20%	-7%
CCNC(=O)N(CC)C[C@H]1N[C@@](Cc2ccccc2)(C(=O)OC)[C@H]2C(=O)N(C)C(=O)[C@@H]12	/	?	5%	-6%	-3%
CCOC(=O)C1=C(N)Oc2ccc3ccccc3c2C1c1ccc(O)c(OC)c1 (stereo not drawn)	-12%	1%	-17%	?	1%
Cc1ccc2c(c1)N(Cc1ccc3c(c1)OCO3)C(=O)C(C)O2 (stereo not drawn)	-14%	-17%	-7%[7.66 µM]	?	9%
CCC(CC)C(=O)Nc1cccc(C(=O)N2CCOCC2)c1	-7%	-5%	25%	-3%	/
CC(=O)c1nn(-c2cccc(Br)c2)cc1C(=O)c1ccc(Cl)cc1	-2%	?	-17%	4.6µM*	2%
CC(C)Cn1c(C(C)C)nc([N+](=O)[O-])c1S(=O)(=O)c1ccc(F)cc1	1%	18µM*	-65%	21µM*	21%
O=c1c2ccccc2nc(/C=C/c2ccc(Br)cc2)n1CCCO	?	26%	0%	?	-10%
CCCn1c(NC(=O)c2ccccc2)nc2ccccc21	3%	3%	-35%	5%	8%
Cc1ccc(NC2=CC(=O)CC(c3ccco3)C2)c(N)c1 (stereo not drawn)	2%	27%	9%	10µM*	7%
CCOC(=O)/C=c1/s/c(=C/c2ccc3cc(OC)ccc3c2)c(=O)n1CC(=O)NCC1CCCO1 (stereo not drawn)	/	3.7µM*	-16%	?	/
O=C1C=C(NCCN2CCOCC2)C(=O)c2cnccc21	-19%	10µM*	/	?	?
CCCn1c(=N)c(S(=O)(=O)c2ccc(F)cc2)cc2c(=O)n3cccc(C)c3nc21	1%	?	-8%	5.2µM*	7%
